Screens deposited in PubChem by several laboratories.
PglD DTNB: blocks C. jejuni PglD acetyltransferase activity; inhibition, % at 12.5 µM; AID 602405; purified PglD enzyme, DTNB colorimetric CoA detection; 0.098% of 360,000 active; in the data active = inhibition above about 16%, passing the limit was not always enough
ARNT TACC3 PPI: disrupts binding between human ARNT and TACC3 | inhibition, % at 9.99 µM | 0.66% of 390,000 active | Q9Y6A5 | AlphaScreen His-ARNT PAS-B/GST-TACC3 binding, luminescence; TACC3 fragment carries E629A point mutation | AID 623870;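 active = mean inhibition of replicates at least 50% and at least half of replicates each reaching 50%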;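 also: 0% = complete ARNT plus TACC3 wells and 100% = ARNT alone without TACC3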
ALR inh: human ALR oxidase inhibition via reduced H2O2; P55789; purified ALR, DTT oxidation, H2O2 HRP-luminol luminescence; inhibition, % (concentration not given with the values); 3.8% of 290,000 active;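 active = mean replicate inhibition above about 79%, with every replicate also reaching it, limit read from the data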
PDI inh: blocks human protein disulfide isomerase activity. P07237. PDI insulin aggregation turbidity, A650, 90 min. inhibition, % at 10 µM. 0.052% of 350,000 active;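 active = mean inhibition across replicates of 30% or more, whatever share of single replicates reach that level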
Target sequence (P07237 whole entry, looked up): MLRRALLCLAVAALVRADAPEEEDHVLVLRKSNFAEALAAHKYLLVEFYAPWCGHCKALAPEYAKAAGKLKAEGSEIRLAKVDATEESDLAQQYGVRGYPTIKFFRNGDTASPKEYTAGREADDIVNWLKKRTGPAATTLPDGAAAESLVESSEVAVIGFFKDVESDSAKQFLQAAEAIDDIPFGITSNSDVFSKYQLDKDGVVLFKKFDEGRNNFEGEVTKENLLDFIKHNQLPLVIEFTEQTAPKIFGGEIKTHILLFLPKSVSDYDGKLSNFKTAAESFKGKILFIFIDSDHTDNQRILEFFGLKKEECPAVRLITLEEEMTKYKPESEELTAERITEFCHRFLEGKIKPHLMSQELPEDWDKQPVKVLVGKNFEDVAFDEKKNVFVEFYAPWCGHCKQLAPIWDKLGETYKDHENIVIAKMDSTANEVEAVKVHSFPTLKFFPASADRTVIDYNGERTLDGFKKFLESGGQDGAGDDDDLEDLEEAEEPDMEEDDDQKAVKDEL
ERp5 inh: inhibitors of human ERp5. inhibition, % at 9.99 µM. AID 651711. 0.05% of 350,000 active. ERp5 insulin aggregation, absorbance 650 nm, 90 min. Q15084;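 active = mean replicate inhibition above about 25%, with every replicate also reaching it, limit read from the data, passing the limit was not always enough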
CendR NRP1 mod: modulators of CendR peptide binding to human neuropilin-1 | O14786 | FAM-RPARPAR peptide binding to NRP-1, fluorescence polarization | inhibition, % at 25 µM | 0.85% of 360,000 active | AID 602438;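 active = inhibition or corrected inhibition above about 18%, plus a signal ratio from 0.5 to 1.5, limit read from the data, passing the limit was not always enough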
The depositor's hits bear a star; x = no result shown. Many of the other results were omitted from the sample, so hits are more common in it than they were.

SMILES	PglD DTNB	ARNT TACC3 PPI	ALR inh	PDI inh	ERp5 inh	CendR NRP1 mod
CCS(=O)(=O)N1CCN=C1SCc1ccc(F)cc1	-1	10	89*	12	-1	9
CCN(CC)c1ccc(NC(=O)CC2Oc3ccccc3NC2=O)c(C)c1 (centres undefined)	3	18	98*	-7	-2	-18
CCCC#Cc1cnc2c(c1)C(=O)N([C@H](C)CO)C[C@H](C)[C@@H](CN(C)C(=O)Nc1ccc(OC)cc1)O2	3	-4	x	x	0	x
Oc1ccccc1N1CCN(c2nnnn2-c2ccccc2)CC1	4	-5	99*	-6	1	1
CC(=O)Nc1ccc(N2C(=O)CSC2c2ccc(F)cc2)cc1 (centres undefined)	1	-1	99*	2	x	4
C[C@@H]1CN([C@H](C)CO)C(=O)c2cc(NC(=O)CCC(F)(F)F)ccc2O[C@@H](C)CCCCO[C@H]1CN(C)Cc1ccc(Cl)c(Cl)c1	1	-2	x	x	0	x
CN(C)c1ccc(CN(C(=O)c2ccccc2Br)C2CCS(=O)(=O)C2)cc1 (centres undefined)	2	4	96*	5	3	4
CCC1(C)CC(c2nc(-c3ccc(OC)cc3)cs2)CCS1 (centres undefined)	5	-6	x	11	x	32*
NC(=O)CSc1nnc(-c2ccccn2)n1N	x	45*	x	1	2	-2
S=c1[nH]nc(-c2ccccc2)n1/N=C/c1cccc(Br)c1	6	0	x	-2	6	-1
Cc1ccc(O)c(CCc2ccc(O)cc2)n1	x	-1	94*	0	0	-3
Cc1ccc(N(C(=O)c2cccs2)C2C=CS(=O)(=O)C2)cc1 (centres undefined)	-7	5	96*	-7	1	9
CCCC(=O)Nc1ccc2c(c1)C(=O)N(C)[C@H]1CC[C@@H](CC(=O)O)O[C@@H]1CO2	-3	x	x	x	-1	x
CS(=O)(=O)N1[C@H](CO)[C@@H](c2ccc(C#Cc3cccc(F)c3)cc2)[C@@H]1C#N	2	-21	x	x	1	x
CCOC(=O)c1[nH]c2ccc(C)cc2c1NC(=O)CN1CCCCC1	2	5	98*	2	x	-4
Cc1cc(C)n(C2CC(=O)N(c3cc(Cl)cc(Cl)c3)C2=O)n1 (centres undefined)	x	15	x	-4	-5	35*
C[C@H]1CN([C@@H](C)CO)C(=O)c2cc(Br)cnc2O[C@H]1CN(C)C(=O)NC1CCCC1	-6	x	x	x	x	x
COc1ccc(NC(=O)CSc2c3c(nc4ccccc24)CCC3)c(OC)c1	4	-3	98*	-6	4	-17
CCC(=O)N1[C@H](C(=O)NCc2ccccc2F)[C@@H](CO)[C@@H]2Cn3c(cccc3=O)[C@@H]21	-1	x	x	x	x	x
C[C@@H]1CN([C@H](C)CO)C(=O)Cc2cc(NC(=O)Cc3cn(C)c4ccccc34)ccc2O[C@H]1CN(C)C(=O)Nc1ccc(F)cc1	x	x	x	x	-2	x
COC(=O)c1sc(-c2ccc(C(C)(C)C)cc2)cc1NC(=O)COCC(=O)O	-4	22	98*	-3	-8	-34
O=C(NCC[C@@H]1CC[C@@H](NC(=O)C2CC2)[C@H](CO)O1)Nc1ccc(Cl)cc1	1	-19	x	x	-4	x
COc1ccc(N2Nc3n[nH]c(N)c3N2)cc1	-4	1	99*	-12	x	20
CCC(=O)N1CCc2cc(S(=O)(=O)CCC(=O)Nc3ccc(C(C)=O)cc3)ccc21	0	-5	34	10	12	5
Cc1ccc(NC(=O)N2CCC(NC(=O)C(C)(C)C)CC2)cc1	3	-32	-4	16	x	8
SMILES	PglD DTNB	ARNT TACC3 PPI	ALR inh	PDI inh	ERp5 inh	CendR NRP1 mod
C[C@@H]1CN([C@H](C)CO)C(=O)Cc2cc(NS(=O)(=O)c3ccccc3)ccc2O[C@H]1CN(C)C	-1	-9	x	x	2	x
COCCn1c(SCC(=O)Nc2ccc(C(C)=O)cc2)nc2c([nH]c3ccccc32)c1=O	1	-12	98*	-3	3	-8
CCOCCCNC(=S)N(CCCN(C)C)Cc1cc2cc3c(cc2[nH]c1=O)OCCO3	1	27*	-54	-1	0	-3
CC(C)NC(=O)Nc1cccc2c1O[C@@H](CN(C)Cc1ccccc1)[C@@H](C)CN([C@H](C)CO)C2=O	-2	x	x	x	5	x
COCCn1c(=O)[nH]c(=O)c2c1nc(-c1ccc(-c3ccc(Cl)cc3[N+](=O)[O-])o1)n2Cc1ccccc1	x	-6	x	16	3	-21
C[C@@H]1CN([C@@H](C)CO)C(=O)c2cc(C#CC3(O)CCCC3)cnc2O[C@H]1CN(C)C(=O)C1CCOCC1	4	-1	x	x	-1	x
Cc1noc(C)c1NC(=O)NCC[C@H]1CC[C@H](NC(=O)Nc2cccc(Cl)c2)[C@@H](CO)O1	2	-17	x	x	9	x
O=C(NCCN1CCOCC1)c1cc2sccc2n1Cc1ccc(F)cc1	-8	x	97*	-14	x	-11
C[C@@H]1CN([C@@H](C)CO)C(=O)c2cccc(NS(C)(=O)=O)c2O[C@H]1CN(C)Cc1ccncc1	3	2	x	x	-1	x
COc1ccc(S(=O)(=O)Nc2cccc3c2O[C@H](CN(C)S(=O)(=O)c2ccc(C)cc2)[C@H](C)CN([C@H](C)CO)C3=O)cc1	-2	4	x	x	x	x
Nc1ccc2nc(N3CCOCC3)sc2c1	x	20	99*	5	3	-5
Cc1ccc(N2C(=O)C(CC(=O)Nc3cccc(F)c3)N(C3CC3)C2=O)cc1 (centres undefined)	-5	-1	79*	x	-5	0
O=C(CCl)N(Cc1cc(=O)[nH]c2ccccc12)c1ccccc1	x	x	96*	5	-7	-7
CC(=O)c1ccc(NC(=S)NNC(=O)NC2CCCCC2)cc1	x	-2	94*	5	2	-8
COc1ccc(NC(=O)Nc2ccc3c(c2)C(=O)N([C@H](C)CO)C[C@H](C)[C@@H](CN(C)C(=O)C2CCCCC2)OCCCC[C@@H](C)O3)cc1	3	-4	x	x	1	x
Cc1ccc(/C=C2\SC(=S)N(NS(=O)(=O)c3ccc(C)cc3)C2=O)cc1	-13	-5	-1	-2	0	-44
Cc1ccc(NC(=O)COC(=O)CSC(=S)N2CCOCC2)cc1	0	-3	98*	-4	3	14
CN(C)c1ccc(NC(=O)CSc2nc3c(c(=O)[nH]2)CCCC3)cc1	x	-3	96*	-2	-5	-2
CC(C)NC(=O)N(C)C[C@@H]1Oc2ccc(NC(=O)c3ccncc3)cc2CC(=O)N([C@@H](C)CO)C[C@H]1C	3	-6	x	x	2	x
COc1cc(/C=N/Nc2ccnc(=O)[nH]2)ccc1O	5	10	98*	5	2	-5
CCc1nn(CC(=O)Nc2ccc(Br)c(C)c2)c(=N)s1	x	4	99*	1	2	-2
